# Compounds with a hit are over-represented: about 0.54% of the library has one in this group of screens.
# Efflux pump inh: inhibitors of Candida efflux pumps in yeast, primary screen, S. cerevisiae, Nile Red, multiplex; S. cerevisiae Candida pump triplex; inhibition, % at 10 µM; 330,000 tested, 0.44% active; AID 485275, 2010;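 active = plate passing quality check with inhibition over a set limit, or well fluorescence over plate mean plus 4 SD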;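 also: Nile Red retained in pooled yeast measured as flow cytometry median fluorescence; 0% = buffer negative control and 100% = Enniatin B positive control; higher means more Nile Red kept so more efflux inhibition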
# Rtt109 Vps75: inhibitors of C. albicans Rtt109/Vps75 HAT, primary screen, biochemical, ThioGlo CoA-SH fluorescence, plate reader; purified Rtt109/Vps75, 4 h; Histone acetyltransferase RTT109 (Candida albicans (strain SC5314 / ATCC MYA-2876)), …; inhibition, % at 34.9 µM; 330,000 tested, 0.16% active; AID 540336, 2011;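 active = inhibition of at least 50% in every replicate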
# PDI turbidity: inhibitors of human PDI, primary screen, biochemical, turbidity, single point, plate reader | Protein disulfide-isomerase (Homo sapiens), P07237 | 350,000 tested, 0.052% active | AID 588391, 2011 | PDI insulin aggregation turbidity, A650, 90 min | inhibition, % at 10 µM;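 active = mean inhibition across replicates of 30% or more, whatever share of single replicates reach that level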
# Target sequence (P07237 whole entry, looked up): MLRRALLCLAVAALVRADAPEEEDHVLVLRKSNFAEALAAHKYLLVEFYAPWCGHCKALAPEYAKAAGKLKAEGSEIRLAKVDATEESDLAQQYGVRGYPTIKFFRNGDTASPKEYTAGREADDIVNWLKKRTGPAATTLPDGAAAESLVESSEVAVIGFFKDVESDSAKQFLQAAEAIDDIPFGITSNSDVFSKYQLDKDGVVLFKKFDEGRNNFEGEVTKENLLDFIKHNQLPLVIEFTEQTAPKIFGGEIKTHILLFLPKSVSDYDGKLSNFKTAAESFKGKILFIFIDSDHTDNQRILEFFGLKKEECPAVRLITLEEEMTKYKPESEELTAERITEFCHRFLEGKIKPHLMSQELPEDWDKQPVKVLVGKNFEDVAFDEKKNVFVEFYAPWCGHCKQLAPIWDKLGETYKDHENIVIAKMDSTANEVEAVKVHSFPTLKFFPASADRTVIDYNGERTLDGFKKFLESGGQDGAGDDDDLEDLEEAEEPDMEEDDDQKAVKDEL
# PvdQ acylase: P. aeruginosa PvdQ acylase inhibitors, primary screen, biochemical, fluorescence, plate reader and imaging, single point; PvdQ acylase [Pseudomonas aeruginosa LESB58]; purified PvdQ acylase; inhibition, % at 10 µM; 340,000 tested, 0.063% active; AID 488965, 2010; in the data active = inhibition above about 30%, passing the limit was not always enough;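 also: 0% = vehicle neutral wells and 100% = reference inhibitor wells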
# ERp5 block: inhibitors of ERp5-driven insulin aggregation, primary screen, biochemical, turbidity, absorbance 650 nm, single point; AID 651711, 2012; inhibition, % at 9.99 µM; 350,000 tested, 0.05% active; 90 min; Protein disulfide-isomerase A6 (Homo sapiens), Q15084;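 active = mean replicate inhibition above about 25%, with every replicate also reaching it, limit read from the data, passing the limit was not always enough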
# Yeast cmpd fluor: flagged as fluorescent in efflux inhibitor counter-screen; shares compounds with Efflux pump inh; S. cerevisiae AD/pABC3, compound fluorescence, flow cytometry; fluorescence ratio to DMSO, % at 10 µM; 1,700 tested, 4% active; AID 588517;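 active = fluorescence ratio to DMSO above its plate's cutoff, the plate mean ratio plus 5 SD, cut at about 210% in these data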;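 also: unstained yeast with no Nile Red so the signal is compound autofluorescence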
# Mdr1 pump inh: inhibitors of Candida albicans Mdr1 efflux, confirmation, flow cytometry, singleplex, Cherry Pick1 set; shares compounds with Efflux pump inh; S. cerevisiae AD/CaMDR1, Nile Red efflux; inhibition, % at 10 µM; 1,700 tested, 1% active; AID 588518, 2011; in the data active = inhibition above about 26%;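 also: 0% = DMSO vehicle and 100% = reference inhibitor; higher means more Nile Red retained so more efflux inhibition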
# Cdr2 pump inh: inhibitors of Candida albicans Cdr2 efflux pump, confirmation, S. cerevisiae AD/CaCDR2, flow cytometry, cherry pick 1, singleplex; shares compounds with Efflux pump inh; Nile Red retention; Nile Red retention ratio vs DMSO, % at 10 µM; 1,700 tested, 4% active; AID 588520, 2011; in the data active = Nile Red retention ratio vs DMSO above about 190%;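 also: higher ratio means more blocking of Cdr2 efflux of the dye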
# CaCdr1 efflux inh: inhibitors of Candida albicans Cdr1 efflux pump, confirmation, S. cerevisiae AD/CaCDR1, flow cytometry, cherry pick 1, singleplex; Nile Red efflux; inhibition, % at 10 µM; AID 588522, 2011; 1,700 tested, 1% active; shares compounds with Efflux pump inh;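 active = inhibition above the screen-wide mean plus twice its standard deviation, cut at about 32% in these data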
# Starred values were filed as active, the others as inactive; / = no result given.
SMILES,Efflux pump inh,Rtt109 Vps75,PDI turbidity,PvdQ acylase,ERp5 block,Yeast cmpd fluor,Mdr1 pump inh,Cdr2 pump inh,CaCdr1 efflux inh
CCCNC(=O)N[C@@H]1C=C[C@@H](CC(=O)NC2CCCCC2)O[C@H]1CO,/,/,/,/,-9,/,/,/,/
CCOC(=O)N1CCN(C(=S)NC(=O)c2cccc(OC)c2)CC1,0,7,21,16,17,/,/,/,/
O=C(NC[C@H]1CC[C@H]2[C@H](CN2C(=O)CN2CCOCC2)O1)NC1CCCCC1,/,/,/,/,0,/,/,/,/
CO[C@@H]1CN(C)C(=O)c2ccc(NC(=O)c3cccc(F)c3)cc2OC[C@@H](C)N(C)C[C@H]1C,/,/,/,/,6,/,/,/,/
CN1c2ccc(C#Cc3cccnc3)cc2[C@@H]2[C@@H](CCN2C(=O)C2CC2)[C@H]1CO,/,/,/,/,-2,/,/,/,/
COc1ccc(/C(C#N)=C/c2ccccn2)cc1,1.4*,2,6,53*,4,105,0,112,0
Cc1ccc(S(=O)(=O)N[C@H]2C=C[C@@H](CC(=O)N3CCN(c4ccccc4)CC3)O[C@@H]2CO)cc1,/,/,/,/,1,/,/,/,/
CCSc1cc(N2CCCC2)nc(-c2ccccc2Cl)n1,0,-9,8,0,0,106,0,96,0
O=C(NC1CCCCCCC1)NC1CCCCC1,1.0*,6,-1,0,/,113,0,105,0
CC(C)NC(=O)Nc1ccc2c(c1)C(=O)N([C@H](C)CO)C[C@H](C)[C@@H](CN(C)Cc1ccncc1)O2,/,/,/,/,-4,/,/,/,/
C[C@H]1CN([C@@H](C)CO)C(=O)c2cc(NC(=O)Nc3ccc(F)cc3)ccc2O[C@@H]1CN(C)Cc1ccccc1,/,/,/,/,1,/,/,/,/
Cn1c(/C(C#N)=C/c2ccc(O)cc2)nc2ccccc21,0,3,0,-8,-7,/,/,/,/
CCOC(=O)c1cccc(NC(=O)COc2ccc([N+](=O)[O-])cc2)c1,0,13,-5,6,/,/,/,/,/
O=C1Nc2cc(C(=O)NCCCN3CCOCC3)ccc2S/C1=C/c1cccc(Cl)c1,0,-5,0,-20,0,/,/,/,/
Cc1ccc(C(=O)OCC(=O)NCCN2C(=O)CSC2=O)cc1,0,-3,3,-13,0,101,0,102,0
O=CNC1(c2ccccc2)CCCCC1,/,-2,1,94*,4,/,/,/,/
COc1ccccc1C(=O)Nc1ccncc1,0,-4,14,-10,4,/,/,/,/
Cc1ccc(-c2cnc3c(c2)C(=O)N([C@H](C)CO)C[C@@H](C)[C@H](CN(C)C(=O)CN(C)C)O3)cc1,/,/,/,/,2,/,/,/,/
CC(C(=O)Nc1ccccc1C(=O)N1CCOCC1)N(c1ccc(Cl)cc1)S(C)(=O)=O (stereo not given),0.7*,0,9,-4,-4,103,0,91,0
CC(C)NC(=O)N(C)C[C@H]1Oc2c(NC(=O)Nc3ccc4c(c3)OCO4)cccc2C(=O)N([C@H](C)CO)C[C@@H]1C,0,10,-17,10,-4,99,0,101,0
CCN1[C@@H]2c3ccc(-c4ccccc4OC)c(=O)n3C[C@@H]2[C@@H](CO)[C@@H]1C(=O)NCCCN(C)C,/,/,/,/,-7,/,/,/,/
CO[C@@H]1CN(C)C(=O)c2cc(NC(=O)C3CC3)ccc2OC[C@H](C)N(Cc2nccs2)C[C@H]1C,/,/,/,/,-5,/,/,/,/
O=C(N/N=C/C1=C(N2CCOCC2)C(=C\c2ccccc2)/CC1)Nc1ccccc1,0,-1,-1,-12,/,/,/,/,/
CN(C)C(=O)[C@@H]1[C@@H](CO)[C@@H]2Cn3c(ccc(C4=CCCC4)c3=O)[C@H]1N2CCC(F)(F)F,/,/,/,/,4,/,/,/,/
O=C(CCSc1nc(-c2ccco2)cc(C(F)(F)F)n1)N1CCN(c2ccccc2)CC1,0.5*,5,1,-13,/,105,0,106,0
SMILES,Efflux pump inh,Rtt109 Vps75,PDI turbidity,PvdQ acylase,ERp5 block,Yeast cmpd fluor,Mdr1 pump inh,Cdr2 pump inh,CaCdr1 efflux inh
O=C1Cc2ccccc2Sc2cc(OCCCN3CCCCC3)ccc21,0,-8,20,9,/,/,/,/,/
COc1cccc(-c2sc3cc(OC)c(OC)cc3c2-c2ccc(OCCN3CCCCC3)cc2)c1,1,2,3,-3,/,98,0,116,0
Cn1ncc(Cl)c1C(=O)Nc1sc2c(c1C(N)=O)CCC2,0,8,3,-13,/,92,0,98,0
CCOC(=O)C1CCCN(S(=O)(=O)c2ccc3c(c2)CC(C)N3C(=O)C2CC2)C1 (stereo not given),0,3,1,-1,0,/,/,/,/
CCOC(=O)c1ccc(Nc2cc(C)nc(-c3ccccc3)n2)cc1,31*,-10,0,10,4,102,0,100,0
Cn1c(SCC(=O)NC2CCCCC2)nnc1-c1ccncc1,0,3,-9,6,0,/,/,/,/
Cc1ccc(Nc2nc(Oc3ccc(OCc4ccccc4)nn3)nc(N3CCOCC3)n2)cc1,0.7*,-3,4,-14,/,108,0,110,0
COc1ccc([Si](C)(C)[C@@H]2[C@@H](CCO)O[C@]3(C(=O)N4c5c(cc(OC)cc53)C(C)=CC4(C)C)[C@H]2C)cc1,/,/,/,/,6,/,/,/,/
CCCCCC1C/C(=N\O)C=C(C)C1C(=O)OC (stereo not given),1.5*,13,-12,7,2,99,0,103,0
CN(C)c1ccc(N2C(=NC(=O)CCc3ccccc3)SC3CS(=O)(=O)CC32)cc1 (stereo not given),1.0*,6,-17,-1,1,121,1,99,0
CCSc1cc(N2CCCC2)nc(-c2ccccc2)n1,0,7,3,-20,/,/,/,/,/
CCSc1cc(N2CCOCC2)nc(-c2ccc(Cl)cc2)n1,0,2,0,-2,-1,103,0,96,0
Cc1ccc([N+](=O)[O-])cc1S(=O)(=O)Nc1cccc(-c2ccc(N3CCCC3)nn2)c1,0.4*,-4,3,-6,-5,100,0,89,0

# Screening results deposited in PubChem by several laboratories.
